Experimental data reported in PubChem BioAssay.
Where “and” joins values, the source holds several entries; their conditions need not be identical. Equal values may be shown once. Results filed as inconclusive are left out. Calls of active or inactive are those of the source.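 How the source made its calls, unless noted: active means percent response above 42, roughly 3 SD of non-fluorescent test compounds; inactive means the rest.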

Experiments:
[1] = yeast TOR pathway RPL19A-GFP modulators, primary screen, cell-based, S. cerevisiae, multiplex flow cytometry (AID 1862; in the data active means percent of DMSO control GFP below about 86%;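 further: lower values mimic rapamycin by blocking the RPL19A rise seen in DMSO cells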); conditions: S. cerevisiae RPL19A-GFP strain, flow cytometry fluorescence, 3 h; at 10 µM; stronger effect = lower value
[2] = modulators of MEP2-GFP levels in yeast, primary screen, S. cerevisiae, multiplex flow cytometry (AID 1867;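 active means GFP response, as percent of the DMSO control, above the screen-wide mean plus 3 SD, about 139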;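 further: median GFP channel fluorescence of barcode-gated MEP2-GFP cells measured by flow cytometry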); conditions: S. cerevisiae MEP2-GFP strain, 3 h, at 10 µM, stronger effect = higher value, 100% means same as DMSO wells
[3] = modulators of CIT2-GFP expression in yeast, primary screen, S. cerevisiae, GFP fusion, multiplex flow cytometry (AID 1870;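 active means percent response above a set limit, the screen-wide mean plus 3 SD, cut at about 130% in these data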;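 further: barcoded CIT2-GFP strain pooled with four other GFP strains with rapamycin as positive control; median GFP fluorescence per well over plate mean of DMSO wells so 100% = DMSO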); conditions: 3 h, at 10 µM, stronger effect = higher value
[4] = modulators of LAP4-GFP expression in yeast, primary screen, S. cerevisiae, multiplex flow cytometry (AID 1873;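 active means GFP signal, as percent of the solvent control, above the screen mean plus 3 SD, about 149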); conditions: 3 h, at 10 µM, stronger effect = higher value
[5] = modulators of AGP1-GFP expression in yeast TOR pathway, primary screen, cell-based, multiplex flow cytometry, S. cerevisiae (AID 1887;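 active means GFP signal above the screen-wide mean plus 3 SD, that is over about 124.5% of the solvent control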;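 further: AGP1-GFP fusion strain of S. cerevisiae within a five-strain barcoded multiplex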); conditions: 3 h, at 10 µM, stronger effect = higher value
[6] = inhibitors of CD8+ T cell-vesicle binding, pilot screen, LFA-1/ICAM-1 modulator project, MLPCN validation set, flow cytometry (AID 2523;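 active means response below a set limit, under 55% cells CD8-positive and vesicle-bound, and CD8 cells' 90th-percentile brightness under 279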;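 on vesicle binding response: mean PE anti-B7-1 fluorescence of CD8+ cells relative to row control; 100% = QL9-loaded vesicles with DMSO vehicle in the same plate row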); conditions: 2C mouse CD8+ T cells, at 7 µM, stronger effect = lower value; double positive events: measured here: CD8+/vesicle+ event percentage
[7] = target: Integrin beta-1 (Homo sapiens) + Integrin alpha-4 (Homo sapiens) (UniProt P13612+P05556); assay: inhibition of HUTS-21 binding to VLA-4, pilot screen, VLA-4 allosteric modulator project, U937 cells, HUTS-21 mAb, flow cytometry, validation set (AID 2674;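 active means inhibition above 50%, about 3 SD of the validation set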;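 further: antibody binding induced by the VLA-4 ligand LDV present at three times its Kd; 0% = LDV ligand with antibody and no compound and 100% = antibody without LDV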); conditions: HUTS-21 LIBS mAb binding, at 6.7 µM, stronger effect = higher value, binding induced by LDV ligand
Chain of Integrin beta-1 (Homo sapiens) + Integrin alpha-4 (Homo sapiens) (P05556 whole entry, looked up): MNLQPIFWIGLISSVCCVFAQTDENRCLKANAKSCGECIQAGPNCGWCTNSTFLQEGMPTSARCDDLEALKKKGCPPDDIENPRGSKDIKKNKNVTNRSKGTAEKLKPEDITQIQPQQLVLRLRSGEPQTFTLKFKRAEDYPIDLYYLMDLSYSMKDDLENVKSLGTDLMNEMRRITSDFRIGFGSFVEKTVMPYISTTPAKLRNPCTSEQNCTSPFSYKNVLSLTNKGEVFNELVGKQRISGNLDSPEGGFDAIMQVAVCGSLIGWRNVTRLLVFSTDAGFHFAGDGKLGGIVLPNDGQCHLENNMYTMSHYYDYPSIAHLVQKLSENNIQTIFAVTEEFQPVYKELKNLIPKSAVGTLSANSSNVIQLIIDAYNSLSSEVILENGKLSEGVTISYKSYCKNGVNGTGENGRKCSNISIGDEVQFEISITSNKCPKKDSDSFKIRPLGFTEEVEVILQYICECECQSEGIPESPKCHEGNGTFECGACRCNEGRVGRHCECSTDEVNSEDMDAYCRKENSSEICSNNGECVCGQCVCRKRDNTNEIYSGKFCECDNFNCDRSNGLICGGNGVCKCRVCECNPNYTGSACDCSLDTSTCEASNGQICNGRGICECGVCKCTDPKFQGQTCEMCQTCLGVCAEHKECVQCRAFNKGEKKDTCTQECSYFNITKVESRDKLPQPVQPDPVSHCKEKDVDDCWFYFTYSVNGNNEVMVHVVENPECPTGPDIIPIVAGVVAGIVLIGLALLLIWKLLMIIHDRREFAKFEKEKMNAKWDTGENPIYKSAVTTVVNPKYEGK
Chain of Integrin beta-1 (Homo sapiens) + Integrin alpha-4 (Homo sapiens) (P13612 whole entry, looked up): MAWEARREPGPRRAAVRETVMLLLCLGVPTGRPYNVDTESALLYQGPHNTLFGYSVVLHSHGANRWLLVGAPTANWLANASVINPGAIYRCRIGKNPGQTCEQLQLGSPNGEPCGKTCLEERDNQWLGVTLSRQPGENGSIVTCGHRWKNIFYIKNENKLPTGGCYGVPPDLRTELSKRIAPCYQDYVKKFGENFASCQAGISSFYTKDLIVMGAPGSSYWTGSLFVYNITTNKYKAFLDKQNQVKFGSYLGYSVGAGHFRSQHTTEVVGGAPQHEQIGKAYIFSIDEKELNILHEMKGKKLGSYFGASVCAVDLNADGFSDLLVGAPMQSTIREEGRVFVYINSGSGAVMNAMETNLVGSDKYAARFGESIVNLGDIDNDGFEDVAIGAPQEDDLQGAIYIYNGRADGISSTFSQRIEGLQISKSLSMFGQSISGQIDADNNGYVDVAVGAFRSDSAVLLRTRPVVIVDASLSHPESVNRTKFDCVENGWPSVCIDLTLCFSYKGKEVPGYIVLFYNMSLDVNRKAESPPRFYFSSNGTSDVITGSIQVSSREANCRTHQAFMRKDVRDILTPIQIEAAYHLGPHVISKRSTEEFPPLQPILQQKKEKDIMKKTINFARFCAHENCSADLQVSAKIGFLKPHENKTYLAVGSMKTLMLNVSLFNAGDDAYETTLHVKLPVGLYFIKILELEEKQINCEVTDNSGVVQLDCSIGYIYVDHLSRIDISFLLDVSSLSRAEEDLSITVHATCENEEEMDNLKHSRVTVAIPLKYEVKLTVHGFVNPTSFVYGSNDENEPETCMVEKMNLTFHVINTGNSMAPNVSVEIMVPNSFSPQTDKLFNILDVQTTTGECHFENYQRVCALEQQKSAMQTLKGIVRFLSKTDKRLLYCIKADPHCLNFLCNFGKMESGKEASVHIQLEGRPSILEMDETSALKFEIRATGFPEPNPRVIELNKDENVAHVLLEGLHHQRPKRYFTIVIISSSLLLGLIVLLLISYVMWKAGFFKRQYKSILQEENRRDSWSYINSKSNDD

[8] = superoxide lowering in aged yeast cells, pilot screen, validation compound set (AID 2706;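 active means superoxide response below 65% of plate, a cut near 3 SD across the whole screen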;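 further: yeast exposed to compound for one week at 30 degrees C before staining; 100% = mean of all compound wells on the same plate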); conditions: S. cerevisiae aging, superoxide DHE fluorescence; at 10 µM; stronger effect = lower value
[9] = target: Beta-adrenergic receptor kinase 1 (Homo sapiens) (UniProt P25098); assay: GRK2 binders displacing RNA aptamer, biochemical, validation, human GRK2, bead flow cytometry (AID 488806;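 active means aptamer binding inhibition above 30%, about 3 SD of noise from non-fluorescent compounds; inactive means inhibition at or below 30%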); conditions: bead-bound GRK2, FAM-aptamer displacement, at 10 µM, stronger effect = higher value
Chain of Beta-adrenergic receptor kinase 1 (Homo sapiens) (P25098 whole entry, looked up): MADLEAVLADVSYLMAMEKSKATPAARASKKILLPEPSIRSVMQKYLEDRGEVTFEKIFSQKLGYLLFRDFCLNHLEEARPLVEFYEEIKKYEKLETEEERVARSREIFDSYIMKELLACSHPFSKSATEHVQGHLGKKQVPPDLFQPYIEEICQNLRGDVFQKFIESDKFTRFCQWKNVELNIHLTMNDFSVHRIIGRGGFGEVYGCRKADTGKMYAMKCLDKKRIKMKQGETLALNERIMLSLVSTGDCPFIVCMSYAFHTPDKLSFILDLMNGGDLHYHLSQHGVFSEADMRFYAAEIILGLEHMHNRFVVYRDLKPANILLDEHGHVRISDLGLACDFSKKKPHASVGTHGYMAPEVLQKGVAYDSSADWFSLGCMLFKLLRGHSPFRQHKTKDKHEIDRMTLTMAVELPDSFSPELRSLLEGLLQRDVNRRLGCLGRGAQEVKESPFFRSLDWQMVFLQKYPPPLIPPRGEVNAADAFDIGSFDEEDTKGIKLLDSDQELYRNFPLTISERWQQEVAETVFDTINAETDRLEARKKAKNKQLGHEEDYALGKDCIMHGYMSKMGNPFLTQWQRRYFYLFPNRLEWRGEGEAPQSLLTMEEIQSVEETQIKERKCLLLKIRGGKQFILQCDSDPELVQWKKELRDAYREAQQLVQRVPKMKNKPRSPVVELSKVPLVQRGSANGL

[10] = target: Beta-2 adrenergic receptor (Homo sapiens) (UniProt P07550); assay: beta2AR agonists driving receptor internalization, pilot screen, cell-based, FAP fluorogen, flow cytometry, validation set (AID 504459); conditions: Am2.2-beta2AR cells, FAP surface receptor flow cytometry; at 10 µM; stronger effect = higher value;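 further: agonist-driven loss of surface beta2AR via internalization measured by FAP dye flow cytometry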
Chain of Beta-2 adrenergic receptor (Homo sapiens) (P07550 whole entry, looked up): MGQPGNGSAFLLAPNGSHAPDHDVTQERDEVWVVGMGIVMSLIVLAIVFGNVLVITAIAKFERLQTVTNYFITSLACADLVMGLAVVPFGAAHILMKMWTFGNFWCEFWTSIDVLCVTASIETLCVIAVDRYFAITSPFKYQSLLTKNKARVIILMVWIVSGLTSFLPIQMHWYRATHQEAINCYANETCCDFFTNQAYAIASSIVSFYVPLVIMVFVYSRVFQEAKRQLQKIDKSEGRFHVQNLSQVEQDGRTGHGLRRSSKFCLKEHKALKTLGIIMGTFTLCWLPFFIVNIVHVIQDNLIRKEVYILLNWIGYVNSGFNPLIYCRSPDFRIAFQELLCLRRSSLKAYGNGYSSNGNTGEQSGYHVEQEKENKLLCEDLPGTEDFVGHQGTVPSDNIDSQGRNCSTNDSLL

[11] = target: AP-2 complex subunit beta (Homo sapiens) (UniProt P63010); assay: inhibitors of arrestin peptide binding to AP2, pilot screen, biochemical, validation set, GST-AP2 beads, flow cytometry (AID 504541;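 active means inhibition above 54%, about 3 SD of non-fluorescent compounds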;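 further: AP2 carries R879A mutation and is captured from E. coli lysate; bead-bound FITC arrestin peptide fluorescence measuring arrestin peptide binding to AP2; 0% = DMSO wells and 100% = excess unlabeled arrestin peptide control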); conditions: FITC arrestin peptide, at 10 µM, stronger effect = higher value, AP2 beta2 appendage fragment, R879A mutant
Chain of AP-2 complex subunit beta (Homo sapiens) (P63010 whole entry, looked up, the tested form may be a part, one chain of several): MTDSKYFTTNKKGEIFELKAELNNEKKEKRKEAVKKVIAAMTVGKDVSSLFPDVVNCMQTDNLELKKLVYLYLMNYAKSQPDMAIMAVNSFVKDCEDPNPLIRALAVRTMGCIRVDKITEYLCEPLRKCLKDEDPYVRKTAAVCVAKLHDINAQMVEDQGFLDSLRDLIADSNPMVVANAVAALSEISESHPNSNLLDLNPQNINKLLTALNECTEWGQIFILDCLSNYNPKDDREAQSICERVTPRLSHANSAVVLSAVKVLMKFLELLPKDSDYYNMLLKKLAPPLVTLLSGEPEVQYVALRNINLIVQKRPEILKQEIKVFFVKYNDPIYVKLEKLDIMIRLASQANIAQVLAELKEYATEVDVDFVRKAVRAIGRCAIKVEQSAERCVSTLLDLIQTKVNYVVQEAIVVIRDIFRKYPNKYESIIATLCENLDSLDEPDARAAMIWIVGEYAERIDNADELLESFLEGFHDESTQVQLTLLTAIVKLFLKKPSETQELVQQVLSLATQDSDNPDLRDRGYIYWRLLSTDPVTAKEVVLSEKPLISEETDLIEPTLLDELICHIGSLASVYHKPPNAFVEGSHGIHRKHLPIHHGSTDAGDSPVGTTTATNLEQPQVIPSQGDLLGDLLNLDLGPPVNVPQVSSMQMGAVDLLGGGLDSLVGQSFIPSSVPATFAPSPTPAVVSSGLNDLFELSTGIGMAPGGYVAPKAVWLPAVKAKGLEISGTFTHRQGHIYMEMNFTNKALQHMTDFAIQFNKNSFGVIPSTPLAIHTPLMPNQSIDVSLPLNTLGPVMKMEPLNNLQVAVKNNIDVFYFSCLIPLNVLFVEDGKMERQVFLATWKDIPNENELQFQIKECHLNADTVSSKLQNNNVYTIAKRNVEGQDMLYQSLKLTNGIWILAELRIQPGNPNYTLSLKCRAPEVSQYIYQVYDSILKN

[12] = yeast V-ATPase proton transport modulators, S. cerevisiae, pHLuorin, HTS validation (AID 504600; in the data active means response above about 15%;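 further: plate controls were DMSO for no effect and reference compound for full effect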); conditions: S. cerevisiae pHLuorin cytosolic pH, at 10 µM, stronger effect = higher value
[13] = system: anti-desmoglein-3 scFv antibody binding to human DSG3; assay: inhibitors of anti-DSG3 scFv binding to DSG3, pilot screen, biochemical, validation compound set, bead-based, flow cytometry (AID 588368;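 active means binding below the plate cutoff, the plate median minus 3 SD, with a reading above zero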;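 further: signal is the median channel fluorescence of bead-bound GFP antibody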); conditions: Protein G beads, DSG3-Fc, scFv-GFP binding, at 10 µM, stronger effect = lower value
[14] = inhibitors of fungal efflux pumps CDR1, CDR2, MDR1, pilot screen, validation compound set, multiplex, phenotypic (AID 588506;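 active means efflux inhibition above 0.42, the validation set average plus 4 SD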;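 further: Nile Red retained in cells so higher fluorescence means more efflux inhibition; 0 = negative control wells and 1 = enniatin B 25 µM full block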); conditions: S. cerevisiae pump-expressing triplex, Nile Red efflux flow cytometry; at 10 µM; stronger effect = higher value; the pumps come from Candida albicans
[15] = target: ATP-binding cassette sub-family B member 6 (Homo sapiens) (UniProt Q9NP58); assay: ABCB6 transporter inhibitors, pilot screen, K562-ABCB6 cells, flow cytometry, validation set (AID 588550;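 active means inhibition above the screen-wide mean plus 3 SD, about 51%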;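 further: 0% = DMSO wells and 100% = benzethonium chloride 70 µM positive control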); conditions: K562-ABCB6 porphyrin accumulation, 1 h, at 10 µM, stronger effect = higher value
Chain of ATP-binding cassette sub-family B member 6 (Homo sapiens) (Q9NP58 whole entry, looked up): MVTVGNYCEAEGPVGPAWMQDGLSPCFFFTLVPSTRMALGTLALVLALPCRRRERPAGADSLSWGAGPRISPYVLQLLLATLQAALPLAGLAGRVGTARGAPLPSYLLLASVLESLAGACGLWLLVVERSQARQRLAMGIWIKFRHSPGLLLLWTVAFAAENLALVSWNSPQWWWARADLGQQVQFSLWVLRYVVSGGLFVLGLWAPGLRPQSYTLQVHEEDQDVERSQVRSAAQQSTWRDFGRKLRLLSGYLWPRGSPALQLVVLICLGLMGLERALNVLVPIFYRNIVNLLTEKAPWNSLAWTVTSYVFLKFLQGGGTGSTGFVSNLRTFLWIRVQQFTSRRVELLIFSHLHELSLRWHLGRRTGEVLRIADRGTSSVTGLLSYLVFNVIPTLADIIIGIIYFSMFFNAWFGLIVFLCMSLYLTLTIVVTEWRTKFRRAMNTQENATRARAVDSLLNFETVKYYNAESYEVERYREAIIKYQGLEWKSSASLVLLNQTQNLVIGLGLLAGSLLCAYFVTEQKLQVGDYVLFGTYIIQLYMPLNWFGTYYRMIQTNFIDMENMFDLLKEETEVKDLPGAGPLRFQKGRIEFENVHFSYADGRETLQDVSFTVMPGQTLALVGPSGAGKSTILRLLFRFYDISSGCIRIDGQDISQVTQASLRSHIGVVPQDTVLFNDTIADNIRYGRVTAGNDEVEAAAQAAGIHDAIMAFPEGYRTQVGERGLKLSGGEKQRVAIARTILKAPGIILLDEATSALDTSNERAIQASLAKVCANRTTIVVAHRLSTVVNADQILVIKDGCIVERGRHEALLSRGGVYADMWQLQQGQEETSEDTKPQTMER

[16] = promoters of myeloid differentiation in arrested cells, primary screen, cell-based, GFP/MAC1 double positive, flow cytometry, validation set (AID 588685;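 active means differentiation response of at least 50%, scaled between solvent and reference control, from cells with both markers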;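 further: compound exposure lasts four days before antibody staining and flow analysis; 0% = DMSO wells and 100% = 5 µM fulvestrant positive control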); conditions: ER-HoxA9 marrow cells, stronger effect = higher value, normalized: vehicle 0, fulvestrant 100

| SMILES | percent of DMSO control GFP [1] | GFP response vs DMSO [2] | percent response of DMSO control [3] | GFP response vs DMSO [4] | GFP response, % of DMSO [5] | double positive events [6] | vesicle binding response [6] | inhibition [7] | superoxide response (% of plate) [8] | aptamer binding inhibition [9] | response [10] | inhibition [11] | response [12] | binding (% of control) [13] | efflux inhibition (fraction of control) [14] | inhibition [15] | differentiation response [16] |
| --- | --- | --- | --- | --- | --- | --- | --- | --- | --- | --- | --- | --- | --- | --- | --- | --- | --- |
| O=C(c1ccc(Cl)cc1)C1CCCN(Cc2ccc(Oc3ncccn3)cc2)C1 (stereo not drawn) | 108% (inactive) | 104% (inactive) | 106% (inactive) | 87.2% (inactive) | 96.5% (inactive) | 65.7% | 227% (inactive) | 24.4% (inactive) | 93.5% (inactive) | 2% (inactive) | -3.98% (inactive) | -1.25% (inactive) | 2.78% (inactive) | 106% (inactive) | -0.12 (inactive) | 21% (inactive) | -6.03% (inactive) |
| O=C(NC(Nc1ccccn1)C(Cl)(Cl)Cl)c1ccccc1 (stereo not drawn) | 100% (inactive) | 102% (inactive) | 103% (inactive) | 103% (inactive) | 102% (inactive) | 58.7% | 157% (inactive) | -13.2% (inactive) | 91.6% (inactive) | -1% (inactive) | 1.87% (inactive) | -6.1% (inactive) | -1.51% (inactive) | 99.8% (inactive) | 0.25 (inactive) | -8% (inactive) | -10.4% (inactive) |
| CCC(=O)Nc1ccc(C(=O)N2CCN(C(=O)c3ccco3)CC2)cc1 | 101% (inactive) | 109% (inactive) | 104% (inactive) | 101% (inactive) | 99.7% (inactive) | 64.9% | 202% (inactive) | 4.73% (inactive) | 101% (inactive) | 0% (inactive) | -11.7% (inactive) | 0.87% (inactive) | -1.11% (inactive) | 95.5% (inactive) | -0.23 (inactive) | 0% (inactive) | 7.09% (inactive) |
| CCN1CCn2c3c(c4cc(Cl)ccc42)CCCC31 (stereo not drawn) | 99.3% (inactive) | 102% (inactive) | 97.7% (inactive) | 107% (inactive) | 116% (inactive) | 62.3% | 154% (inactive) | -10.5% (inactive) | 106% (inactive) | 5% (inactive) | -10.7% (inactive) | -7.04% (inactive) | 3% (inactive) | 104% (inactive) | -0.09 (inactive) | -8% (inactive) | -21.7% (inactive) |
| NCCc1cnc[nH]1 | 89.8% (inactive) and 102% (inactive) | 129% (inactive) and 104% (inactive) | 101% (inactive) and 102% (inactive) | 78.7% (inactive) and 113% (inactive) | 84.5% (inactive) and 117% (inactive) | 55.6% and 61.9% | 192% (inactive) and 166% (inactive) | -33.3% (inactive) and -35.2% (inactive) | 105% (inactive) and 109% (inactive) | 3% (inactive) and 0% (inactive) | -15.1% (inactive) and -30.5% (inactive) | -4.51% (inactive) and -1.77% (inactive) | 25.1% (active) and 47.3% (active) | 105% (inactive) and 106% (inactive) | 0.09 (inactive) and 0.04 (inactive) | 5% (inactive) and -3% (inactive) | -5.73% (inactive) and -4.99% (inactive) |
| c1ccc(CNc2ncnc3nc[nH]c23)cc1 | 103% (inactive) | 104% (inactive) | 90.8% (inactive) | 90.1% (inactive) | 97.8% (inactive) | 63.6% | 581% (inactive) | 9.92% (inactive) | 93.5% (inactive) | 6% (inactive) | 1.86% (inactive) | -1.71% (inactive) | -1.37% (inactive) | 94.8% (inactive) | 0.11 (inactive) | 3% (inactive) | 7.09% (inactive) |
| CC(C)=CCC/C(C)=C/CC/C(C)=N/O | 97.4% (inactive) | 115% (inactive) | 91% (inactive) | 108% (inactive) | 93.5% (inactive) | 59.7% | 199% (inactive) | 6.4% (inactive) | 97.4% (inactive) | 4% (inactive) | 3.47% (inactive) | -1.05% (inactive) | -1.49% (inactive) | 103% (inactive) | 0.08 (inactive) | -63% (inactive) | -2.4% (inactive) |
| CCn1ccnc1CN(C)Cc1cn(-c2cccc(C)c2)nc1-c1cccc(F)c1 | 104% (inactive) | 95.6% (inactive) | 108% (inactive) | 92.6% (inactive) | 104% (inactive) | 63.6% | 145% (inactive) | -7.79% (inactive) | 102% (inactive) | 4% (inactive) | -10.5% (inactive) | -10.8% (inactive) | 3.23% (inactive) | 105% (inactive) | 0.11 (inactive) | 21% (inactive) | -14.8% (inactive) |
| COc1ccc(C(=O)Nc2cccnc2)cc1C(=O)Nc1cccnc1 | 104% (inactive) | 107% (inactive) | 102% (inactive) | 107% (inactive) | 106% (inactive) | 65% | 191% (inactive) | -3.77% (inactive) | 104% (inactive) | 2% (inactive) | 9.93% (inactive) | -14.1% (inactive) | 0.74% (inactive) | 99% (inactive) | -0.11 (inactive) | 8% (inactive) | 13% (inactive) |
